# Assay results: PubChem BioAssay (NCATS)
# Records with an inconclusive call do not appear. The source made the active and inactive calls. Unless noted, the call rests on the fitted dose curve; in most records, active means well fitted curve in the direction sought with a large enough effect; inconclusive means small, poorly fitted or top-dose-only effect, or another doubt; inactive means no such curve, though single readings can be large; an effect the other way counts as inactive or inconclusive.
# Experiments:
# [1] = P-glycoprotein substrates identified in KB-3-1 adenocarcinoma cell line, qHTS therapeutic library screen (AID 1346986); further: nearly all actives have a fitted effect of over 60% in size;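 further: potency means the concentration at half of the fitted maximal effect; potency is for cytotoxicity meaning loss of cell viability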
# Method in brief: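 KB-3-1 parental cells and P-gp-overexpressing KB-8-5-11 (colchicine omitted during assay) plated at 500 cells/well, dosed in dose-response, incubated 72 h at 37 degree C. CellTiter-Glo luminescence read; KB-8-5-11 also tested with tariquidar.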
# [2] = P-glycoprotein substrates identified in KB-8-5-11 adenocarcinoma cell line, qHTS therapeutic library screen (AID 1346987); further: nearly all actives have a fitted effect of over 65% in size; further: potency means the concentration at half of the fitted maximal effect
# Method in brief: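 P-gp-mediated resistance screen: KB-8-5-11 cells treated 72 h with compounds in dose-response. CellTiter-Glo viability.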
# [3] = Cytotoxicity counterscreen for inhibitors of SARS-CoV-2 cell entry (AID 1645845; calls by dose curve; further: potency means the concentration at half of the fitted maximal effect; nearly all actives have a fitted effect of over 50% in size)
# Method in brief: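 Expi293F/hACE2 cells seeded overnight; cpd pin-transferred in DMSO, 1 h preincubation, + media, 48 h 37 C 5% CO2; ATPLite 1step luminescence; normalized to cells and no cells.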
# [4] = Primary qHTS for inhibitors of nuclear receptor binding SET domain protein 2 (NSD2) in an isogenic RCH-ACV NSD2 p.E1099K mutant (9B) (AID 1645876); further: potency means the concentration at half of the fitted maximal effect; nearly all actives have a fitted effect of over 70% in size
# [5] = Primary qHTS for inhibitors of nuclear receptor binding SET domain protein 2 (NSD2) in an RCH-ACV wild type WT cells (2C) (AID 1645877); further: nearly all actives have a fitted effect of over 70% in size; further: potency means the concentration at half of the fitted maximal effect
# [6] = molecular target: Glutathione peroxidase 1 (Homo sapiens) (UniProt P07203); assay: Primary qHTS Assay for Inhibitors of Recombinant Selenoprotein Glutathione Peroxidase 1 (GPX1) (AID 1845191); further: nearly all actives have a fitted effect of over 65% in size
# Method in brief: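 Recombinant GPX1 (10 nM final) was preincubated with compound for 30 min at room temperature, then reacted with 1 mM GSH, 0.5 mM CHP, 0.5 mM NADPH and 100 nM glutathione reductase; NADPH fluorescence (340/450 nm) was read at 0 and 15 min.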
# [7] = molecular target: Phospholipid hydroperoxide glutathione peroxidase GPX4 (Homo sapiens) (UniProt P36969); assay: Primary qHTS Assay for Inhibitors of Recombinant Selenoprotein Glutathione Peroxidase 4 (GPX4) (AID 1845192); further: on the % scale 0 is the no-effect control and ±100 the full control effect; nearly all actives have a fitted effect of over 65% in size
# Method in brief: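 GR-coupled readout: 100 nM GR, 1 mM GSH, 0.5 mM NADPH; NADPH fluorescence (ex 340/em 450 nm) read at t=0 and after 15 min RT. GPX4 200 nM, preincubated 30 min with compound; substrate 0.5 mM CHP.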
# [8] = qHTS drug screen for cell cycle checkpoint inhibitors in PARPi-resistant BRCA-mutant ovarian cancer cell lines. (AID 1963452; calls by dose curve); details: PEO1/OlaR viability, CellTiter-Glo luminescence, 96 h, stronger effect = lower value
# Method in brief: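 PEO1, PEO4 and PEO1/OlaR ovarian cancer cells, 600 per well, exposed 96 h at 37C to a dilution series. Viability read by CellTiter-Glo luminescence, normalized to DMSO and empty wells; activity summarized as Z-AUC.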
# [9] = qHTS assay for small molecule activators of the p53 signaling pathway (AID 651743; active means well fitted activation curve with a large enough effect in the signal ratio, not every such curve was filed as active; the % refers to the signal ratio; further: % of control where 0% means no effect); details: HCT-116 p53RE-bla, beta-lactamase FRET ratio, 16 h; activation: stronger effect = higher value
# Method in brief: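 p53RE-bla HCT-116 cells with a stably integrated beta-lactamase reporter under p53 response elements were plated, rested 5 hours at 37 C/5% CO2, then exposed to compounds in DMSO for 16 hours at 37 C. LiveBLAzer B/G FRET substrate was read after 2 hours at room temperature.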
# [10] = qHTS assay for environmental chemicals that activate the Aryl hydrocarbon Receptor (AhR) signaling pathway (AID 651777); details: 1A2-DRE human hepatoma cells, luciferase, 24 h; activation: stronger effect = higher value; further: % of control where 0% means no effect; nearly all actives have a fitted effect of over 15% in size
# Method in brief: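 Human hepatoma 1A2-DRE cells, stably carrying a dioxin response element and CYP1A2 promoter driving luciferase, were exposed to compounds for 24 hr at 37 C and 5% CO2. Luciferase signal was then read after 30 min One-Glo at room temperature.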
# [11] = molecular target: Peroxisome proliferator-activated receptor alpha (Homo sapiens) (UniProt Q07869); assay: qHTS assay for small molecule agonists of the peroxisome proliferator-activated receptor alpha (PPARalpha) signaling pathway (AID 651778); details: PathHunter PPARalpha complementation, chemiluminescence, 6 h; stronger effect = higher value; further: % of control where 0% means no effect
# Method in brief: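 Cells plated at 2,000/well and held overnight at 37 C, 5% CO2, then compound added by pin tool for 6 hr; after PathHunter detection reagent and 60 min at room temperature, chemiluminescence from enzyme complementation was read.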
# [12] = qHTS assay for small molecule agonists of the antioxidant response element (ARE) signaling pathway measured by Nrf2-dependant transcriptional activity (AID 720636; active means well fitted curve in the direction sought with a large enough effect in the repeat runs; an effect the other way counts as inactive or inconclusive; further: % of control where 0% means no effect)
# Method in brief: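 ARE-luc HepG2 cells carrying an Nrf2-responsive luciferase reporter were plated in medium with 1% dialyzed FBS, left 6 hr at 37 C to attach, then exposed to compound for 16 hr. Luciferase luminescence was read after ONE-Glo addition.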
# [13] = qHTS assay for small molecule agonists of the antioxidant response element (ARE) signaling pathway measured by Nrf2-dependant transcriptional activity - cell viability counter screen (AID 720653; active means well fitted curve in the direction sought with a large enough effect in the repeat runs; an effect the other way counts as inactive or inconclusive; further: on the % scale 0 is the no-effect control and ±100 the full control effect); details: ARE-bla HepG2 viability, CellTiter-Glo ATP luminescence, 16 h; max response: stronger effect = lower value
# Method in brief: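 ARE-bla HepG2 cells (2,000/well) rested 5 hrs at 37C/5% CO2, then exposed to compounds in DMSO for 16 hrs. Viability was read in the same wells as intracellular ATP by luminescence, 30 min at room temperature after reagent addition.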
# [14] = qHTS assay for cell viability of HEK293 cells (AID 743288); details: ATP luminescence (CellTiter-Glo), 18 h; max response: stronger effect = lower value; further: on the % scale 0 is the no-effect control and ±100 the full control effect; nearly all actives have a fitted effect of over 50% in size
# Method in brief: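 Parental HEK293 cells, 2,000 per well, preincubated at least 5 h at 37 C, then exposed to compounds in DMSO for 18 h at 37 C. Viability by CellTiter-Glo ATP luminescence after 30 min at room temperature.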
# [15] = qHTS assay for cell viability of the p53RE-bla HCT-116 cell line (AID 743292); further: on the % scale 0 is the no-effect control and ±100 the full control effect; nearly all actives have a fitted effect of over 55% in size
# Method in brief: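 CellSensor p53RE-bla HCT-116 cells, 4,000/well, preincubated 5 h at 37 C, then exposed to compounds in DMSO for 16 h at 37 C. Viability read as CellTiter-Glo luminescence (intracellular ATP) after 30 min at room temperature.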
# [16] = molecular target: Nuclear receptor subfamily 1 group I member 2 (Rattus norvegicus) (UniProt Q9R1A7); assay: qHTS assay for small molecule activators of the rat pregnane X receptor (rPXR) signaling pathway (AID 651751; call rule not given here; further: 0% is about no effect); details: rPXR reporter cells, luciferase (One-Glo), 24 h
# [17] = qHTS assay for small molecule activators of the human pregnane X receptor (PXR) signaling pathway (AID 720659; call rule not given here; further: 0% is about no effect)
# astro = assay: Drug repurposing screens with cells derived from glioblastoma tumor samples (AID 1345199); details: viability, ATP luminescence, 48 h; series mostly up to 45.9 µM; further: on the % scale 0 is the no-effect control and ±100 the full control effect; nearly all actives have a fitted effect of over 40% in size
# Method in brief: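 Four patient lines of CD133+ GBM neurospheres were screened at several concentrations; hits were retested in those lines plus three slower-growing GBM lines, using 48-hour treatment and ATP-based viability.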
# [18] = tested on: Zika virus NS2B-NS3 protease; assay: Primary screen GU AMC qHTS for Zika virus inhibitors (AID 1347154);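 further: 0% = no-inhibitor control and -100% = no-enzyme control; nearly all actives have a fitted effect of over 70% in size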
# Method in brief: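 Unlinked Zika NS2B hydrophilic domain/NS3 protease domain noncovalent complex (25 nM final) in 10 mM Tris-HCl pH 8.0, 0.01% Tween 20, with AMC peptide substrate. Fluorescence (ex 340, em 450 nm) change over 15 min, room temperature; percent inhibition fitted to 4-parameter Hill equation.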
# [19] = Primary qHTS for small molecule stabilizers of the endoplasmic reticulum resident proteome: Secreted ER Calcium Modulated Protein (SERCaMP) assay (AID 1508630); further: on the % scale 0 is the no-effect control and ±100 the full control effect
# Method in brief: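 GLuc-SERCaMP-expressing SH-SY5Y cells, pretreated 16 h with compound, are challenged with thapsigargin to empty ER calcium stores; after 4 h, coelenterazine is added directly to the medium and luminescence is imaged.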
# Sequence of Glutathione peroxidase 1 (Homo sapiens) (P07203 whole entry, looked up): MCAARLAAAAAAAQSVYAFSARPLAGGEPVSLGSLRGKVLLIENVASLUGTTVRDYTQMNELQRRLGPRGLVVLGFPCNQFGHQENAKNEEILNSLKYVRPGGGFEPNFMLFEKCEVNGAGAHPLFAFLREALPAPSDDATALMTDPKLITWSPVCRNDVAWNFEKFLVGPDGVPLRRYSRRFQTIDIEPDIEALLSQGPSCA
# Sequence of Phospholipid hydroperoxide glutathione peroxidase GPX4 (Homo sapiens) (P36969 whole entry, looked up): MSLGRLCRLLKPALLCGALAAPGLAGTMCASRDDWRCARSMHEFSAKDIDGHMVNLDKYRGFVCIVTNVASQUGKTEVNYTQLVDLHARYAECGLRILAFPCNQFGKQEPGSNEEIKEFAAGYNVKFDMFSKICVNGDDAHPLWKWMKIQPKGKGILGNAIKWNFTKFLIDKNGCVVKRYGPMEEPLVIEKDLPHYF
# Sequence of Nuclear receptor subfamily 1 group I member 2 (Rattus norvegicus) (Q9R1A7 whole entry, looked up): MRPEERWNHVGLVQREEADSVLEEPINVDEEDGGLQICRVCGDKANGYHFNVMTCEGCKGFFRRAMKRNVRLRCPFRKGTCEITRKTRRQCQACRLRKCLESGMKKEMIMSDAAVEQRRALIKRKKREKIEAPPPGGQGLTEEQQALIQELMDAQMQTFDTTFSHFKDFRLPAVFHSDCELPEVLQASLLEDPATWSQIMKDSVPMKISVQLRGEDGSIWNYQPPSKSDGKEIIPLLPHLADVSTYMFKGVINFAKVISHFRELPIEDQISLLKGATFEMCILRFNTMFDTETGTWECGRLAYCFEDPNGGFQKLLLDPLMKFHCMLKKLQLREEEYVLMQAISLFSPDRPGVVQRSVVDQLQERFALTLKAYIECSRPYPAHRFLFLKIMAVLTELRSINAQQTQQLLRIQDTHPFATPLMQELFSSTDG
# Sequence of Peroxisome proliferator-activated receptor alpha (Homo sapiens) (Q07869 whole entry, looked up): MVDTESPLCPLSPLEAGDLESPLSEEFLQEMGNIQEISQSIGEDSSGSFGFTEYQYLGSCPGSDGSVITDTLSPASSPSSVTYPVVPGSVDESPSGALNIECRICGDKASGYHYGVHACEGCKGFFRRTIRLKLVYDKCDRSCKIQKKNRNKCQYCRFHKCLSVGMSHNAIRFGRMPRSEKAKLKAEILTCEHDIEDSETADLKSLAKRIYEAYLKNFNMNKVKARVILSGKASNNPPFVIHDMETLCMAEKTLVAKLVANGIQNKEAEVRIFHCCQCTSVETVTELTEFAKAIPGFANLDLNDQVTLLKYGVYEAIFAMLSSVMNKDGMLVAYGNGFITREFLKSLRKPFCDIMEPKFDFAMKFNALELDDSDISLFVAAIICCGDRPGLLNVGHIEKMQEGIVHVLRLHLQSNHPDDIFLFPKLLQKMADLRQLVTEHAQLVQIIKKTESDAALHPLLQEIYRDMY
smiles,measurement,setting,value
O=C(NCCCNc1nc(Nc2ccc(N3CCOCC3)cc2)ncc1C1CC1)C1CCC1,Potency,[1],10.3 µM (active)
same,Potency,[2],11.6 µM (active)
same,Potency,[3],22.4 µM (active)
same,Potency,[4],5.25 µM (active)
same,Potency,[5],7.42 µM (active)
same,Potency,[6],inactive
same,Potency,[7],inactive
same,Z-AUC,[8],0.0288 (inactive)
same,Z-AUC,[8]; measured here: PEO1 parental Z-AUC,-0.267
same,Z-AUC,[8]; measured here: PEO4 Z-AUC,-0.524
C[C@]12CC[C@H]3[C@@H](CCC4=CC(=O)CC[C@@]43C)[C@@H]1CC[C@H]2O,activation,[9],0.0688% (inactive)
same,activation,[10],-2.33% (inactive)
same,max response,[11],-2.25% (inactive)
same,Potency,[12],inactive
same,max response,[13],1.08% (inactive)
same,max response,[14],-7.89% (inactive)
same,outcome,[15],inactive
same,Potency,[2],2.59 µM (active)
same,max response,[16],3.9% (inactive)
same,outcome,[17],inactive
CCC(=O)O[C@](Cc1ccccc1)(c1ccccc1)[C@H](C)CN(C)C,Potency,[2],20 µM (active)
same,Potency,astro,inactive
C#C[C@]1(OC(=O)CCCCCC)CC[C@H]2[C@@H]3CCC4=CC(=O)CC[C@@H]4[C@H]3CC[C@@]21C,Potency,[2],20.6 µM (active)
Nc1ccn(CC(CO)OCP(=O)(O)O)c(=O)n1 (configuration not stated),Potency,[1],inactive
same,Potency,[2],inactive
same,Potency,[5],inactive
O=C1NC(=O)c2c1c1c3ccccc3n3c1c1c2c2ccccc2n1C1CCC3O1,Potency,[2],3.66 µM (active)
same,Potency,[18],inactive
same,Potency,[19],inactive
same,Potency,[4],0.517 µM (active)
same,Potency,[5],0.731 µM (active)
same,Potency,[6],inactive
